Source: PubChem (several laboratories)
NTR1 ag = agonists of human NTR1, primary screen, imaging, U2OS cells, beta-arrestin-GFP, high content | 330,000 compounds, 0.17% hits | AID 493036, 2011 | NTR1-U2OS beta-arrestin-GFP spot imaging, agonist mode | activation, % at 20 µM | Neurotensin receptor type 1 (Homo sapiens), P30989;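 active = activation at or above 40% of the spot to cytoplasm intensity ratio, with at least 20 cells analyzed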
UBC9 SUMO inh = inhibitors of in vitro SUMOylation cascade, primary screen, biochemical, HTRF, uHTS | SUMO-conjugating enzyme UBC9 (Homo sapiens), P63279 | HTRF SUMOylation assay, SAE1/SAE2 + UBC9 | inhibition, % at 35 µM | 290,000 compounds, 0.36% hits | AID 2006, 2009; in the data active = inhibition above about 50%, passing the limit was not always enough
Target sequence (P63279 whole entry, looked up): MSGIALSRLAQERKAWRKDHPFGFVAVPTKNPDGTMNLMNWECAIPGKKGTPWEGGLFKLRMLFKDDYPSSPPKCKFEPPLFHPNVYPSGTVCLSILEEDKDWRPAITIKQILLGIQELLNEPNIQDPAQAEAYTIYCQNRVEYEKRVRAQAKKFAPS
H9c2 protect = cardioprotection against H2O2-induced cell death, primary screen, uHTS, H9c2 cells, ATPLite luminescence; H9c2 cardiomyocytes, H2O2 injury protection, 2 h; protection from H2O2 cell death, % at 20 µM; 360,000 compounds, 0.63% hits;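 active = compounds giving at least 50% protection of heart cells from peroxide-induced death in the single-dose screen, raw or plate-pattern-corrected value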
ALR inh = inhibitors of human ALR sulfhydryl oxidase, primary screen, biochemical, H2O2 detection, HRP-luminol luminescence, single point; FAD-linked sulfhydryl oxidase ALR (Homo sapiens), P55789; purified ALR, DTT oxidation; inhibition, % (test concentration not listed); 290,000 compounds, 3.8% hits; AID 485317, 2010;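 active = mean replicate inhibition above about 79%, with every replicate also reaching it, limit read from the data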
Target sequence (P55789 whole entry, looked up): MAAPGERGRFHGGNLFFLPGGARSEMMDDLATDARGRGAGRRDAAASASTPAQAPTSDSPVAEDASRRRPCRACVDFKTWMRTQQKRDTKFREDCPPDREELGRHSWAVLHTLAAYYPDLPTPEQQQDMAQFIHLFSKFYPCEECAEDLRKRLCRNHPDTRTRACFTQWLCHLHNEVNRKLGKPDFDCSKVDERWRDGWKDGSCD
Each line names hits and unclear results; the compound was inactive in the other large screens. Compounds with a hit are over-represented: about 3.9% of the library has one in this group of screens.

Cc1ccc(S(=O)(=O)N/N=C/c2ccccc2F)cc1[N+](=O)[O-]	none
O/N=C(\COc1ccccc1O)c1ccccc1	ALR inh 77
COc1ccc(-n2nnnc2S(=O)(=O)Cc2ccc(C(=O)O)cc2)cc1	ALR inh 97.9
Cc1nnc(Nc2ccc3c(c2)OCO3)c2ccccc12	ALR inh 88.2
CCc1ccc(N2C(=O)c3sc4nnc(C)c(=O)n4c3C2=O)cc1	none
COc1ccc(OC)c(CC(NC(C)=O)C(=O)NC2CCN(c3nc(C)cc(C)c3C#N)CC2)c1 (configuration not stated)	none (no result: NTR1 ag, H9c2 protect, ALR inh)
COc1ccc(NC(=O)C(=O)NNC(=O)c2ccc(Cl)cc2Cl)cc1	none
Cc1ccc2nc(C)cc(N/N=C/c3cccnc3)c2c1	ALR inh 99.3
CCC(C)c1c(O)nc(SCC(=O)Nc2ccccc2)[nH]c1=O (configuration not stated)	ALR inh 99
CCCCSc1nnc2c(n1)OC(C(=O)c1ccccc1)Nc1ccccc1-2 (configuration not stated)	none (no result: NTR1 ag, H9c2 protect, ALR inh)
O=C(c1cc(-c2ccc3c(c2)OCO3)on1)N1CCN(c2ccc(F)cc2)CC1	none (no result: ALR inh)
CSC1=NSC2=NC(=O)/C(=C\c3coc4ccccc4c3=O)C(=N)N12	ALR inh 97 (no result: NTR1 ag)
N#CCSc1nnc(-c2ccccc2O)n1Cc1ccccc1	none
CCCc1nc(SCC(=O)Nc2cc(C)on2)c2ccccc2n1	none
CC(CCc1ccc(O)cc1)NCCc1ccc(O)c(O)c1 (configuration not stated)	ALR inh 99.1 (no result: UBC9 SUMO inh)
O=C(NCCCc1ccccc1)c1cccc(NC(=O)C2CC2)c1	none (no result: NTR1 ag, UBC9 SUMO inh, ALR inh)
Cc1cnc(C(=O)OCC(=O)Nc2cccc3ccccc23)cn1	none (no result: UBC9 SUMO inh)
COc1ccc(N(C)S(=O)(=O)c2cccc(C(=O)Nc3nnc(C)s3)c2)cc1	none (no result: UBC9 SUMO inh)
CCc1ccc(NC(=O)COC(=O)CCc2nc3cc(S(=O)(=O)N(CC)CC)ccc3n2C)cc1	ALR inh 99
c1cc(-c2ccc3nncn3c2)ccc1CN1CCOCC1	none (no result: NTR1 ag, UBC9 SUMO inh, ALR inh)
COC(=O)c1ccc(CN2CCc3ccccc32)cc1	ALR inh 97.9
Cc1oc(-c2ccccc2Cl)nc1CS(=O)CC(=O)NCc1ccc(Cl)cc1 (configuration not stated)	ALR inh 99
CCCN1C(=O)c2cc(C(=O)Nc3cccc(C(C)=O)c3)ccc2C1Nc1cccc(C(C)=O)c1 (configuration not stated)	H9c2 protect 51.9
COc1ccc(N(C)S(=O)(=O)c2cccc(C(=O)NC3CCC(C)CC3)c2)cc1 (configuration not stated)	none
COc1ccc2c(c1)N1CCN=C1N2C	none (no result: ALR inh)
O=C(CCn1c(=S)[nH]c2ccccc2c1=O)Nc1cccc(Cl)c1	none
COc1ccc(N2CCN(C(=O)CCn3nnc4ccccc43)CC2)cc1	ALR inh 90
CCOc1ccccc1N1CC(C(=O)N2CCN(Cc3ccc(C#N)cc3)CC2)CC1=O (configuration not stated)	none (no result: UBC9 SUMO inh)
CCN1CCc2nc(SCC(=O)Nc3ccc(OC)cc3)c(C#N)cc2C1	ALR inh 99
O=C(COc1ccccc1)Nc1ccc(N2CCN(C(=O)c3ccco3)CC2)cc1	none
CC(C)(C)NC(=O)NC(=O)COC(=O)c1cccc(NS(=O)(=O)c2ccc(F)c(F)c2)c1	none
C=CCn1c(COc2ccc(Cl)cc2)nnc1SCC(=O)N/N=C/c1cccc(O)c1	none
Cc1cccc(Cc2c(C)nc3nc(SCC(=O)NCc4ccco4)nn3c2C)c1	ALR inh 77.3
C[C@H](NC(=O)OCc1ccccc1)c1nnc([C@H](Cc2ccccc2)NC(=O)OC(C)(C)C)o1	none
O=C(N/N=C/c1c[nH]c2ccccc12)c1ccc(O)c(O)c1	ALR inh 99
O=C(CSc1ccc2ccccc2n1)NC1CC1	none (no result: UBC9 SUMO inh)
CCCS(=O)(=O)c1nc(S(=O)(=O)c2ccc(C)cc2)c(NCc2ccc3c(c2)OCO3)s1	none
COc1cccc2c(SCC(=O)N/N=C/c3ccc(O)c(O)c3)cc(C)nc12	H9c2 protect 67, ALR inh 100 (no result: NTR1 ag)
CCc1nc(N2CCN(C(=O)c3ccco3)CC2)c2oc3ccccc3c2n1	H9c2 protect 51 (no result: NTR1 ag)
O=S(=O)(c1ccc(Cl)cc1)N1CCN=C1SCc1cccc(Cl)c1	none (no result: ALR inh)
CCc1c(O)nc(SCC(=O)Nc2ccc(Br)cc2)n(-c2ccc(C)cc2)c1=O	ALR inh 96
Cc1nc2ccccn2c1-c1ccnc(=S)[nH]1	ALR inh 100
CCc1ccc(C(=O)CSc2nc(N)cc(=O)[nH]2)cc1	none (no result: ALR inh)
O=C1OCCC1Sc1nc2ccccc2s1 (configuration not stated)	ALR inh 98.0
Cn1c(=O)c2[nH]c(NN=Cc3ccccc3)nc2n(C)c1=O	none (no result: NTR1 ag, UBC9 SUMO inh, ALR inh)
CCOC(=O)C1=CCC(c2ccccc2C(F)(F)F)N(S(=O)(=O)c2ccc(C)cc2)C1 (configuration not stated)	none (no result: NTR1 ag, UBC9 SUMO inh, ALR inh)
CC(C)(C)OC(=O)NCc1ccc(NC(=O)c2nc[nH]c2C(=O)NCCCNC(=O)c2[nH]cnc2C(=O)Nc2ccc(CNC(=O)OC(C)(C)C)cc2)cc1	H9c2 protect 52 (no result: UBC9 SUMO inh)
CCc1nnc(NS(=O)(=O)c2ccc(NC(=S)NC(=O)c3ccccc3)cc2)s1	ALR inh 96
O=C(N1CCOCC1)N1CCN(c2ccc(F)cc2)CC1	none
CCc1cc(C(=O)N/N=C/c2ccc(O)cc2)c2ccccc2n1	none
CCOCCn1c(CC)nc2ccccc21	none
COc1ccc(NC(=S)NCc2ccc(F)cc2)c(OC)c1	ALR inh 99
O=C(CCl)N=c1sccn1Cc1ccc(Cl)cc1Cl	ALR inh 95
COc1cc(/C=N/Nc2cc(C)nc(N)n2)ccc1O	ALR inh 98
O=C(Oc1ccccc1)n1c(=S)oc2ccccc21	none
O=C(Nc1ccccc1)c1cccc2c(-c3cccnc3)coc12	H9c2 protect 63 (no result: NTR1 ag, UBC9 SUMO inh, ALR inh)
O=C(O)COc1ccccc1/C=C1\C(=O)Nc2ccc(Br)cc21	ALR inh 98
Cc1oc(-c2ccccc2Cl)nc1CS(=O)CC(=O)NCCc1ccccc1 (configuration not stated)	ALR inh 99.4
CCOC(=S)SCC(=O)Nc1nc(C)c(C)s1	ALR inh 98
CCN(CC(=O)Nc1c(F)cccc1F)C(=O)CCc1nc2ccccc2c(=O)[nH]1	H9c2 protect 64.5 (no result: UBC9 SUMO inh)
CCc1ccc(C2C(C#N)=C(N)Oc3cc(N)ccc32)cc1 (configuration not stated)	none
COc1cc(/C=N/NC(=O)c2cccc(C(=O)N/N=C/c3ccc(O)c(OC)c3)n2)ccc1O	none
CCCN1C(=O)c2cc(C(=O)Nc3ccccc3OC)ccc2C1Nc1ccccc1OC (configuration not stated)	none
O=C(CSC(=S)N1CCCCC1)Nc1nc(-c2ccccc2)c(-c2ccccc2)o1	none
COc1ccc([C@H]2[C@H](C(=O)C(C)(C)C)N3N=Cc4ccccc4C3C23C(=O)OC(C)(C)OC3=O)cc1 (some centres not stated)	ALR inh 95
O=C(CSc1nccn1-c1ccccc1)N1CCc2ccccc21	none
COc1ccc(Cl)cc1C(=O)Nn1cnc2ccccc2c1=O	none
O=c1[nH]c(N2CCOCC2)cc2ccccc12	H9c2 protect 56.4 (no result: UBC9 SUMO inh)
Cc1ccc(/C=C2\SC(=S)N(CCC(=O)NNC(=O)c3ccccc3O)C2=O)cc1	none
O=C(CCN1C(=O)/C(=C/c2cccs2)SC1=S)Nc1ccc(C(=O)O)c(O)c1	ALR inh 79
COc1cccc(CNC(=O)c2ccc(COc3ccccc3)cc2)c1	none
COc1ccc(-n2nnnc2S(=O)(=O)CC(=O)N2CCCCC2)cc1	ALR inh 97.7
